{
  "source": "paper PMC11006913",
  "test_in_all_cases": "PBM; 200 nM protein, PBS",
  "details_in_all_cases": "dsDNA, one strand shown",
  "key": {"[1]": {"molecular_target": "HOXB6 (Homo sapiens, UniProt P17509 132-218, K202E)", "sequence (P17509 132-218 K202E)": "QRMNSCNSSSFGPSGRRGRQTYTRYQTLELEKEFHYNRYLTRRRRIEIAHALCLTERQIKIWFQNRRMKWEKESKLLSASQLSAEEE"}, "[2]": {"molecular_target": "HOXA2 (Homo sapiens, UniProt O43364 129-215, R185T)", "sequence (O43364 129-215 R185T)": "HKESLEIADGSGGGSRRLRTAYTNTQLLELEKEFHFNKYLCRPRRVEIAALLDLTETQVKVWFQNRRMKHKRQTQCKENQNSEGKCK"}, "[3]": {"molecular_target": "HOXA2 (Homo sapiens, UniProt O43364 129-215, R185K)", "sequence (O43364 129-215 R185K)": "as the sequence (O43364 129-215 R185T) above, with T57K counted along it"}, "[4]": {"molecular_target": "HOXA2 (Homo sapiens, UniProt O43364 129-215, Y150S)", "sequence (O43364 129-215 Y150S)": "as the sequence (O43364 129-215 R185T) above, with Y22S, T57R counted along it"}, "[5]": {"molecular_target": "HOXA2 (Homo sapiens, UniProt O43364 129-215)", "sequence (O43364 129-215)": "as the sequence (O43364 129-215 R185T) above, with T57R counted along it"}, "[6]": {"molecular_target": "T1, PAX4 (Homo sapiens, UniProt O43316 9-242, R200K)", "T1 sequence": "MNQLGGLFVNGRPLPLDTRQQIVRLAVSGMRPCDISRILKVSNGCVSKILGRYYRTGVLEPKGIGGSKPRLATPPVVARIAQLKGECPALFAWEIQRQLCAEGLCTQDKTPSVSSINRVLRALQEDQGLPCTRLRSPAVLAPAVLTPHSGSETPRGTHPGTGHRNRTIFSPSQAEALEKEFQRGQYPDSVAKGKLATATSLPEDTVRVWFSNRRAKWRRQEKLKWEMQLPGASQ"}, "[7]": {"molecular_target": "ALX3 (Homo sapiens, UniProt O95076 139-225, N203Q)", "sequence (O95076 139-225 N203Q)": "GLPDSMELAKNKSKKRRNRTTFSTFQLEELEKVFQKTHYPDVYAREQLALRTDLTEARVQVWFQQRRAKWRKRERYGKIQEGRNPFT"}, "[8]": {"molecular_target": "T2, PAX4 (Homo sapiens, UniProt O43316 9-242, F177V)", "T2 sequence": "T1 sequence with F169V, K192R"}, "[9]": {"molecular_target": "ALX3 (Homo sapiens, UniProt O95076 139-225)", "sequence (O95076 139-225)": "as the sequence (O95076 139-225 N203Q) above, with Q65N counted along it"}, "[10]": {"molecular_target": "T3, PAX4 (Homo sapiens, UniProt O43316 9-242, F177Y)", "T3 sequence": "T1 sequence with F169Y, K192R"}, "[11]": {"molecular_target": "T4, PAX4 (Homo sapiens, UniProt O43316 9-242, R227W)", "T4 sequence": "T1 sequence with K192R, R219W"}, "[12]": {"molecular_target": "ALX3 (Homo sapiens, UniProt O95076 139-225, N203S)", "sequence (O95076 139-225 N203S)": "as the sequence (O95076 139-225 N203Q) above, with Q65S counted along it"}, "[13]": {"molecular_target": "VAX1 (Homo sapiens, UniProt Q5SQQ9 86-172)", "sequence (Q5SQQ9 86-172)": "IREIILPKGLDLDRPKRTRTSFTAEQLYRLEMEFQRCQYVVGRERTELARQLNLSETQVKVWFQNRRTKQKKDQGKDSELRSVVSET"}, "[14]": {"molecular_target": "VAX1 (Homo sapiens, UniProt Q5SQQ9 86-172, T142I)", "sequence (Q5SQQ9 86-172 T142I)": "as the sequence (Q5SQQ9 86-172) above, with T57I counted along it"}, "[15]": {"molecular_target": "VAX1 (Homo sapiens, UniProt Q5SQQ9 86-172, K157R)", "sequence (Q5SQQ9 86-172 K157R)": "as the sequence (Q5SQQ9 86-172) above, with K72R counted along it"}},
  "note": "Where a chain is given by its changes, count along the chain named.",
  "data": [
    {"sequence": "CAGGCCGG", "values": [
      {"measurement": "binding signal", "setting": "[1]", "value": "8.91 upbm affinity estimate (log intensity, higher = more binding, comparable within an allelic series)"},
      {"measurement": "binding signal", "setting": "[2]", "value": "7.05 upbm affinity estimate (log intensity, higher = more binding, comparable within an allelic series)"},
      {"measurement": "binding signal", "setting": "[3]", "value": "10.1 upbm affinity estimate (log intensity, higher = more binding, comparable within an allelic series)"},
      {"measurement": "binding signal", "setting": "[4]", "value": "10.3 upbm affinity estimate (log intensity, higher = more binding, comparable within an allelic series)"},
      {"measurement": "binding signal", "setting": "[5]", "value": "7.13 upbm affinity estimate (log intensity, higher = more binding, comparable within an allelic series)"}
    ]},
    {"sequence": "AATTAACC", "values": [
      {"measurement": "binding signal", "setting": "[6]", "value": "11.6 upbm affinity estimate (log intensity, higher = more binding, comparable within an allelic series)"},
      {"measurement": "binding signal", "setting": "[7]", "value": "8.33 upbm affinity estimate (log intensity, higher = more binding, comparable within an allelic series)"},
      {"measurement": "binding signal", "setting": "[8]", "value": "10.4 upbm affinity estimate (log intensity, higher = more binding, comparable within an allelic series)"},
      {"measurement": "binding signal", "setting": "[9]", "value": "12.3 upbm affinity estimate (log intensity, higher = more binding, comparable within an allelic series)"},
      {"measurement": "binding signal", "setting": "[10]", "value": "10.8 upbm affinity estimate (log intensity, higher = more binding, comparable within an allelic series)"},
      {"measurement": "binding signal", "setting": "[11]", "value": "10.8 upbm affinity estimate (log intensity, higher = more binding, comparable within an allelic series)"},
      {"measurement": "binding signal", "setting": "[12]", "value": "8.5 upbm affinity estimate (log intensity, higher = more binding, comparable within an allelic series)"}
    ]},
    {"sequence": "AATTATCA", "values": [
      {"measurement": "binding signal", "setting": "[10]", "value": "10.9 upbm affinity estimate (log intensity, higher = more binding, comparable within an allelic series)"}
    ]},
    {"sequence": "CACGGCGG", "values": [
      {"measurement": "binding signal", "setting": "[1]", "value": "9.01 upbm affinity estimate (log intensity, higher = more binding, comparable within an allelic series)"}
    ]},
    {"sequence": "AATTATCG", "values": [
      {"measurement": "binding signal", "setting": "[7]", "value": "8.39 upbm affinity estimate (log intensity, higher = more binding, comparable within an allelic series)"},
      {"measurement": "binding signal", "setting": "[9]", "value": "12.3 upbm affinity estimate (log intensity, higher = more binding, comparable within an allelic series)"},
      {"measurement": "binding signal", "setting": "[12]", "value": "8.5 upbm affinity estimate (log intensity, higher = more binding, comparable within an allelic series)"}
    ]},
    {"sequence": "AATTATCT", "values": [
      {"measurement": "binding signal", "setting": "[6]", "value": "11.7 upbm affinity estimate (log intensity, higher = more binding, comparable within an allelic series)"},
      {"measurement": "binding signal", "setting": "[7]", "value": "8.49 upbm affinity estimate (log intensity, higher = more binding, comparable within an allelic series)"},
      {"measurement": "binding signal", "setting": "[8]", "value": "10.5 upbm affinity estimate (log intensity, higher = more binding, comparable within an allelic series)"},
      {"measurement": "binding signal", "setting": "[9]", "value": "12.4 upbm affinity estimate (log intensity, higher = more binding, comparable within an allelic series)"},
      {"measurement": "binding signal", "setting": "[10]", "value": "11 upbm affinity estimate (log intensity, higher = more binding, comparable within an allelic series)"},
      {"measurement": "binding signal", "setting": "[11]", "value": "10.9 upbm affinity estimate (log intensity, higher = more binding, comparable within an allelic series)"},
      {"measurement": "binding signal", "setting": "[12]", "value": "8.6 upbm affinity estimate (log intensity, higher = more binding, comparable within an allelic series)"}
    ]},
    {"sequence": "GCCGGCGA", "values": [
      {"measurement": "binding signal", "setting": "[6]", "value": "9.18 upbm affinity estimate (log intensity, higher = more binding, comparable within an allelic series)"},
      {"measurement": "binding signal", "setting": "[8]", "value": "9.13 upbm affinity estimate (log intensity, higher = more binding, comparable within an allelic series)"},
      {"measurement": "binding signal", "setting": "[10]", "value": "9.03 upbm affinity estimate (log intensity, higher = more binding, comparable within an allelic series)"},
      {"measurement": "binding signal", "setting": "[13]", "value": "6.87 upbm affinity estimate (log intensity, higher = more binding, comparable within an allelic series)"},
      {"measurement": "binding signal", "setting": "[14]", "value": "7.22 upbm affinity estimate (log intensity, higher = more binding, comparable within an allelic series)"},
      {"measurement": "binding signal", "setting": "[11]", "value": "9.19 upbm affinity estimate (log intensity, higher = more binding, comparable within an allelic series)"},
      {"measurement": "binding signal", "setting": "[15]", "value": "7.26 upbm affinity estimate (log intensity, higher = more binding, comparable within an allelic series)"}
    ]},
    {"sequence": "CTCTCCAG", "values": [
      {"measurement": "binding signal", "setting": "[13]", "value": "7 upbm affinity estimate (log intensity, higher = more binding, comparable within an allelic series)"},
      {"measurement": "binding signal", "setting": "[14]", "value": "7.16 upbm affinity estimate (log intensity, higher = more binding, comparable within an allelic series)"},
      {"measurement": "binding signal", "setting": "[15]", "value": "7.01 upbm affinity estimate (log intensity, higher = more binding, comparable within an allelic series)"}
    ]},
    {"sequence": "TAATTGTA", "values": [
      {"measurement": "binding signal", "setting": "[1]", "value": "10 upbm affinity estimate (log intensity, higher = more binding, comparable within an allelic series)"},
      {"measurement": "binding signal", "setting": "[7]", "value": "8.59 upbm affinity estimate (log intensity, higher = more binding, comparable within an allelic series)"},
      {"measurement": "binding signal", "setting": "[8]", "value": "10.5 upbm affinity estimate (log intensity, higher = more binding, comparable within an allelic series)"},
      {"measurement": "binding signal", "setting": "[12]", "value": "8.7 upbm affinity estimate (log intensity, higher = more binding, comparable within an allelic series)"}
    ]},
    {"sequence": "CACGGCGC", "values": [
      {"measurement": "binding signal", "setting": "[13]", "value": "7.16 upbm affinity estimate (log intensity, higher = more binding, comparable within an allelic series)"},
      {"measurement": "binding signal", "setting": "[14]", "value": "7.21 upbm affinity estimate (log intensity, higher = more binding, comparable within an allelic series)"},
      {"measurement": "binding signal", "setting": "[15]", "value": "7.23 upbm affinity estimate (log intensity, higher = more binding, comparable within an allelic series)"}
    ]},
    {"sequence": "CAGTGCCG", "values": [
      {"measurement": "binding signal", "setting": "[13]", "value": "7.15 upbm affinity estimate (log intensity, higher = more binding, comparable within an allelic series)"},
      {"measurement": "binding signal", "setting": "[14]", "value": "7.27 upbm affinity estimate (log intensity, higher = more binding, comparable within an allelic series)"},
      {"measurement": "binding signal", "setting": "[15]", "value": "7.09 upbm affinity estimate (log intensity, higher = more binding, comparable within an allelic series)"}
    ]},
    {"sequence": "CTAGGGCC", "values": [
      {"measurement": "binding signal", "setting": "[7]", "value": "7.79 upbm affinity estimate (log intensity, higher = more binding, comparable within an allelic series)"},
      {"measurement": "binding signal", "setting": "[9]", "value": "7.79 upbm affinity estimate (log intensity, higher = more binding, comparable within an allelic series)"},
      {"measurement": "binding signal", "setting": "[12]", "value": "7.79 upbm affinity estimate (log intensity, higher = more binding, comparable within an allelic series)"}
    ]},
    {"sequence": "GCGTGGCC", "values": [
      {"measurement": "binding signal", "setting": "[13]", "value": "7.21 upbm affinity estimate (log intensity, higher = more binding, comparable within an allelic series)"},
      {"measurement": "binding signal", "setting": "[14]", "value": "7.36 upbm affinity estimate (log intensity, higher = more binding, comparable within an allelic series)"},
      {"measurement": "binding signal", "setting": "[15]", "value": "6.97 upbm affinity estimate (log intensity, higher = more binding, comparable within an allelic series)"}
    ]},
    {"sequence": "ACAGCGCG", "values": [
      {"measurement": "binding signal", "setting": "[13]", "value": "7.27 upbm affinity estimate (log intensity, higher = more binding, comparable within an allelic series)"},
      {"measurement": "binding signal", "setting": "[14]", "value": "7.28 upbm affinity estimate (log intensity, higher = more binding, comparable within an allelic series)"},
      {"measurement": "binding signal", "setting": "[15]", "value": "7.22 upbm affinity estimate (log intensity, higher = more binding, comparable within an allelic series)"}
    ]},
    {"sequence": "CGCCCAAG", "values": [
      {"measurement": "binding signal", "setting": "[7]", "value": "7.75 upbm affinity estimate (log intensity, higher = more binding, comparable within an allelic series)"},
      {"measurement": "binding signal", "setting": "[9]", "value": "7.67 upbm affinity estimate (log intensity, higher = more binding, comparable within an allelic series)"},
      {"measurement": "binding signal", "setting": "[12]", "value": "7.78 upbm affinity estimate (log intensity, higher = more binding, comparable within an allelic series)"}
    ]},
    {"sequence": "AGTCGCGC", "values": [
      {"measurement": "binding signal", "setting": "[13]", "value": "7.29 upbm affinity estimate (log intensity, higher = more binding, comparable within an allelic series)"},
      {"measurement": "binding signal", "setting": "[14]", "value": "7.12 upbm affinity estimate (log intensity, higher = more binding, comparable within an allelic series)"},
      {"measurement": "binding signal", "setting": "[15]", "value": "7.18 upbm affinity estimate (log intensity, higher = more binding, comparable within an allelic series)"}
    ]}
  ]
}
